Screening results: PubChem, National Center for Advancing Translational Sciences (NCATS)
This is a sample that favours compounds with a hit; in the whole collection about 11% have one here.
Vaccinia Venus: inhibitors of vaccinia virus (Venus reporter); AID 720580; Vaccinia virus Venus reporter expression, fluorescence; 0.46% of 330,000 active; Potency, µM (top dose mostly 36.5 µM), for inactives: at the top dose activity change, negative = inhibition, usual class: inhibitors; calls by dose curve; tested in A549 cells; further: on the % scale 0 is the no-effect control and ±100 the full control effect; nearly all actives have a fitted effect of over 30% in size
Vaccinia mCherry: inhibitors of vaccinia virus infection (mCherry reporter signal); Vaccinia virus mCherry reporter infection, fluorescence; Potency, µM (series often up to 36.5 µM), inactives show at the top dose activity change, negative = inhibition, most hits filed as inhibitors; 0.63% of 310,000 active; AID 720579; calls by dose curve; tested in A549 cells; further: on the % scale 0 is the no-effect control and ±100 the full control effect; nearly all actives have a fitted effect of over 35% in size
Pf growth 48h: P. falciparum growth inhibition at 48 hours (one generation); P. falciparum luciferase growth in erythrocytes, 48 h; 5.9% of 310,000 active; Potency, µM (series often up to 28.7 µM), for the others: at the top dose activity change, negative = inhibition, actives largely listed as inhibitors; further: on the % scale 0 is the no-effect control and ±100 the full control effect
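Compounds are pin-transferred into medium, infected erythrocytes (2% hematocrit, 0.1% parasitemia final) are added, and plates sit one parasite generation at 37 C in 5% CO2. Detection reagent is then added and luminescence measured.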
HCV inh: HCV inhibition | AID 651820 | Huh7.5.1 HCVcc-Cre infection, luciferase reporter, 44 h | Potency, µM (highest dose often 41.8 µM), inactives show top-dose activity change, negative = inhibition, actives largely listed as inhibitors | 3.4% of 340,000 active; further: on the % scale 0 is the no-effect control and ±100 the full control effect
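Cells (1,000/well) were plated 4 h before compound, then infected with HCVcc-Cre virus (~0.5 moi). After 44 h further culture, infection was read as luciferase luminescence following a 15 min substrate incubation at room temperature.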
NS1 inh: influenza NS1 inhibition. AID 2326. Potency, µM (series often up to 46.1 µM), for inactives: top-dose activity, positive = more growth. 0.4% of 270,000 active; calls by dose curve; further: actives are rising curves; nearly all actives have a fitted effect of over 50% in size
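Compounds were scored for reversing the slow growth caused by influenza A NS1 in S. cerevisiae, measured by optical density at 600 nm. Assay medium contained 2% galactose at pH 6.0; NS1-free yeast of the same strain were the positive control.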
Pf growth 96h: P. falciparum growth inhibition at 96 hour, primary screen for plastid delayed-death inhibitors; P. falciparum luciferase reporter growth, 96 h; Potency, µM (top dose mostly 28.7 µM), inactives show top-dose activity change, negative = inhibition, hits mostly inhibitors; AID 504834; 6.9% of 320,000 active; further: on the % scale 0 is the no-effect control and ±100 the full control effect
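Plates of compound plus infected erythrocytes (2% hematocrit, 0.05% parasitemia final) incubate 96 hours, 37 C, 5% CO2. Detection reagent added; reduced luminescence from the parasites' luciferase reporter flags inhibition.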
The depositor's hits bear a star; [ ] = dose if it differs, or a comment. Unless noted, the call rests on the fitted dose curve; in most records, active means well fitted inhibition curve with a large enough effect; inconclusive means small, poorly fitted or top-dose-only effect, or another doubt; inactive means no such curve, though single readings can be large or run the other way. Potency means the concentration at half of the fitted maximal effect.

CCN1C(=O)/C(=C2\SC(=S)N(NC(=O)c3cccnc3)C2=O)c2ccccc21 was read as Pf growth 48h 23%, HCV inh -11%, NS1 inh -3% and Pf growth 96h -3%.
COc1ccc(C(=O)NNC(=S)NC(=O)c2cccs2)cc1 was read as Vaccinia Venus 7%, Vaccinia mCherry inconclusive, Pf growth 48h -29%, HCV inh inconclusive, NS1 inh -89% and Pf growth 96h 56%.
Cc1ccccc1NC(=O)c1ccc(NC(=O)C2CC(=O)OC23CCCCC3)cc1 (stereo unspecified) was read as Vaccinia Venus 1%, Vaccinia mCherry 2%, Pf growth 48h 13µM*, HCV inh 4%, NS1 inh -4% and Pf growth 96h 27%.
Screening O=C(NCc1ccccc1)C12CC3CC(CC(C3)C1)C2 returned HCV inh 5%, NS1 inh -11% and Pf growth 96h -23%.
CCCCN(C)C(=O)Cc1c(OC)ccc2cc(Br)ccc12 was read as Vaccinia Venus 0%, Vaccinia mCherry -13%, Pf growth 48h inconclusive, HCV inh -26%, NS1 inh -60% and Pf growth 96h inconclusive.
Screening O=C(c1ccco1)N1CCN(C(c2ccccc2Cl)c2nnnn2CC2CCCO2)CC1 (stereo unspecified) returned Vaccinia Venus -9%, Vaccinia mCherry -11%, Pf growth 48h inconclusive, HCV inh -1%, NS1 inh -6% and Pf growth 96h -126%.
CCOc1ccc(S(=O)(=O)NCCc2sc(-c3ccc(C)cc3)nc2C)cc1 was read as Vaccinia Venus -12%[7.34 µM] and Vaccinia mCherry -22%[7.34 µM].
C=CS(=O)(=O)N(Cc1ccccc1Br)[C@H](CO)CC(C)C was read as Vaccinia Venus 1.4µM*, Vaccinia mCherry inconclusive and HCV inh 1%[8.37 µM].
`O=C(CCl)Nc1ccc(S(=O)(=O)Nc2nccs2)cc1` gave Vaccinia Venus 9%, Vaccinia mCherry -1%, Pf growth 48h 2.3µM*, HCV inh inconclusive, NS1 inh 4% and Pf growth 96h 1.5µM*.
`Cc1ccc(NC(=S)N(CCN2CCOCC2)Cc2ccccc2F)cc1Cl` gave Vaccinia Venus -10%, Vaccinia mCherry -6%, Pf growth 48h 12µM*, HCV inh -8% and Pf growth 96h inconclusive.
Screening CCOC(=O)c1c[nH]c2cc(OCC(C)C)c(OCC(C)C)cc2c1=O returned Pf growth 48h 0.054µM* and Pf growth 96h 0.038µM*.
`O=c1c2ccccc2nc2n1C(CSc1ccccc1)CS2` (stereo unspecified) gave Vaccinia Venus 2%, Vaccinia mCherry -15%, Pf growth 48h -8%, HCV inh 17%, NS1 inh 0% and Pf growth 96h -4%.
For Cc1ccc(S(=O)(=O)N(CC(=O)N2CCCC2)C2CCCCC2)cc1 the results were Vaccinia Venus -13%, Vaccinia mCherry -17%, Pf growth 48h inconclusive, HCV inh 18%, NS1 inh 1% and Pf growth 96h 12µM*.
O=C(NNC(=O)c1ccccc1F)C1=NN(c2ccccc2)C(=O)CC1 was read as Pf growth 48h inconclusive, HCV inh 5%, NS1 inh -19% and Pf growth 96h inconclusive.
CN(CCOCCOc1ccc2ccccc2c1)Cc1ccccc1 was read as Vaccinia Venus inconclusive, Vaccinia mCherry -15%, HCV inh -17%, NS1 inh -84% and Pf growth 96h 15µM*.
CCn1cc(CN2CCC(n3nccc3NC(=O)Cc3ccccc3)CC2)cn1 was read as Vaccinia Venus -16%, Vaccinia mCherry -16%, Pf growth 48h -8%, HCV inh 15%, NS1 inh 4% and Pf growth 96h 10µM*.
`CC(=O)Oc1ccc(C(=O)Nc2ccc(C3(C#N)CCCC3)cc2)cc1` gave Pf growth 48h -1%, HCV inh 14µM*, NS1 inh 26% and Pf growth 96h inconclusive.
For CCc1ccc(N2C(=O)CC(N3CCC(C(=O)OC)CC3)C2=O)cc1 (stereo unspecified) the results were Vaccinia Venus -3%, Vaccinia mCherry -13%, Pf growth 48h -1%, HCV inh 22% and NS1 inh -34%.
Screening CCCCn1c2nc3ccccc3nc2c2c(=O)n(-c3ccccc3)cnc21 returned Vaccinia Venus -15%, Vaccinia mCherry inactive, Pf growth 48h 31%, HCV inh -28%, NS1 inh 10% and Pf growth 96h 10%.
For COc1ccc(/C(C)=N/NC2=NCCN2)cc1Cl the results were Vaccinia Venus -23%, Vaccinia mCherry -22%, Pf growth 48h 4.7µM*, HCV inh -20%, NS1 inh -2% and Pf growth 96h 3.7µM*.
Screening CCOc1ccccc1C(=O)NC1CCN(Cc2nnnn2C2CCCC2)CC1 returned Pf growth 48h inconclusive, HCV inh 4%, NS1 inh -10% and Pf growth 96h 13µM*.
For CCCC(=O)N1CCN(c2nc3ccc(Br)cc3s2)CC1 the results were Pf growth 48h 22%, HCV inh 10µM*, NS1 inh -16% and Pf growth 96h -9%.
For O=C(Cn1nnc2ccccc21)N/N=C/c1ccco1 the results were Vaccinia Venus -7%, Vaccinia mCherry inactive, Pf growth 48h 24%, HCV inh 6%, NS1 inh -1% and Pf growth 96h inconclusive.
`Cc1nc2[nH]c(=S)[nH]c(=O)c2nc1C` gave Vaccinia Venus -7%, Vaccinia mCherry -1% and HCV inh 13%.
`Cc1ccc(-c2nnn3c2nc(NCCc2ccc(Cl)cc2)c2ccccc23)cc1` gave Vaccinia Venus 10% and Vaccinia mCherry 12%.
CC1(C)C(O)=C(c2nc3ccccc3[nH]2)C(=N)N1c1ccccc1 was read as Pf growth 48h inconclusive, HCV inh inconclusive, NS1 inh 7% and Pf growth 96h 8.3µM*.
Screening O=C(Cc1ccc(Cl)cc1)Nc1ccc(CN2CCCCC2)cc1 returned Vaccinia Venus -14%, Vaccinia mCherry inactive, Pf growth 48h inconclusive, HCV inh inconclusive, NS1 inh 3% and Pf growth 96h 12µM*.
For CC(Oc1ccc(Br)cc1)C(=O)Nc1ccc(S(=O)(=O)N(C)C2CCN(C)CC2)cc1 (stereo unspecified) the results were Vaccinia Venus inconclusive, Vaccinia mCherry -7%, Pf growth 48h inconclusive, HCV inh 6.3µM* and Pf growth 96h inconclusive.
`Cc1ccc(-c2cccc(C(=O)NCc3ccccc3)n2)c2ccccc12` gave Vaccinia Venus -21%, Vaccinia mCherry -13%, Pf growth 48h inconclusive, HCV inh inconclusive, NS1 inh -18% and Pf growth 96h 13µM*.
For CN(CCOc1ccc(Cl)cc1)CC(=O)Nc1ccc(OC(F)(F)F)cc1 the results were Pf growth 48h 14%, HCV inh inconclusive, NS1 inh -34% and Pf growth 96h 17%.
